Reference: PubChem BioAssay (Tox21)
Inconclusive results are not listed. A number with no mark means an inactive call. Activity calls are given as the source filed them. The call rests on the fitted dose curve.

Assay: qHTS assay for small molecules that induce genotoxicity in human embryonic kidney cells expressing luciferase-tagged ATAD5 - cell viability (AID 651634); further: nearly all actives have a fitted effect of over 25% in size
Details: HEK293T ATAD5-luc cells viability, CellTiter-Fluor, 15.5 h; series mostly up to 83.3 µM; activity, negative = cytotoxicity: at the top concentration
Outline: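 Here HEK293T cells with the ATAD5 luciferase reporter are incubated with test compounds for 15.5 hr, and cytotoxicity is then gauged by measuring protease activity in live cells using fluorescence.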
On the % scale 0 is the no-effect control and ±100 the full control effect.

SMILES | activity, negative = cytotoxicity | Potency
C=C(C)C(=O)OC(C)C | 14.9% | 
OCC1CC2CC1C1CCC(CO)C21 (stereo not drawn) | 23.7% | 
CCCCCCCCN(C)C | 12.9% | 
CC[C@H](C)[C@H](N)C(=O)O | 13.5% | 
CCN(CC)CCc1nc(-c2ccccc2)no1 | 17.1% [at 39.1 µM] | 
CCCCCCCCCCCCCCCC(=O)OC/C=C(C)/C=C/C=C(C)/C=C/C1=C(C)CCCC1(C)C |  | inactive
CCOC(=O)CC(=O)c1cc(F)c(Cl)nc1Cl | -9.97% [at 95.3 µM] | 
CC(=O)O[C@H]1C[C@@H]2CC[C@@H]3[C@H](CC[C@@]4(C)[C@H]3C[C@H]([N+]3(C)CCCCC3)[C@@H]4OC(C)=O)[C@@]2(C)C[C@@H]1N1CCCCC1 | 13.1% | 
Cc1ccc(C)o1 | -6.2% [at 95.3 µM] | 
CC(C)CCCC(C)CCO (stereo not drawn) | 6.73% | 
COc1ccc2[nH]c(S(=O)Cc3ncc(C)c(OC)c3C)nc2n1 (stereo not drawn) | -12.1% | 
NC(=S)N/N=C/c1cccnc1 | 4.62% | 
CC(C)c1ccccc1C(C)C | 10.1% | 
NCc1ccccc1 | 6.2% | 
CC(C)(C)c1ccc(S)cc1 | -6.18% | 
CNS(=O)(=O)Cc1ccc2[nH]cc(CCN(C)C)c2c1 | 27.7% | 
COc1ccccc1OC(=O)Oc1ccccc1OC | 2.72% | 
Cc1c(Cn2ccnc2)c2ccccc2n1CCC(=O)O | 9.14% | 
O=[N+]([O-])c1cc[n+]([O-])cc1 | 6.07% | 

SMILES | activity, negative = cytotoxicity | Potency
CCOc1cc(OCC)c(C(=O)CCC(=O)O)cc1OCC | 14.7% | 
O=S(=O)(O)c1ccc(O)c2ncccc12 | 46.5% | 
CC[C@]12CCCN3CCc4c(n(c5ccccc45)C(=O)C1)[C@@H]32 | -19.8% [at 39.1 µM] | 
CC(C)(C)C(=O)OCOP(=O)(COCCn1cnc2c(N)ncnc21)OCOC(=O)C(C)(C)C | -15.7% | 
N#CCc1cccc(C(F)(F)F)c1 | 13.3% | 
O=C=NC1CCC(CC2CCC(N=C=O)CC2)CC1 (stereo not drawn) | 9.51% | 
Cc1cc(NC(=O)C(=O)O)cc(C)c1Oc1ccc(O)c2c1CCC2 | -3.61% | 
CC(C)CC=O | 10.9% | 
Nc1ccc(C(=O)Nc2ccccc2N)cc1 | -17.1% | 
O=c1c2ccccc2nnn1CCl | 21.4% | 
Cc1ccc(C(C)c2ccc(C)c(C)c2)cc1C | 22% | 
C=CCCCCCC | 11% | 
CC(=O)N(O)CCCCCNC(=O)CCC(=O)N(O)CCCCCNC(=O)CCC(=O)N(O)CCCCCN | 5.81% [at 39.1 µM] | 
FC(F)(F)C(F)(F)C(F)(F)C(F)(F)C(F)(F)C(F)(F)CCI | 8.63% | 
COCCOCCOCCOCCOC | 11.5% | 
CCCCCCCCCC(=O)OCC | -4.15% | 
Cc1ccc(C(=O)C(C)CN2CCCCC2)cc1 (stereo not drawn) |  | inactive
CCN(CCO)CCCC(C)Nc1ccnc2cc(Cl)ccc12 (stereo not drawn) | -7.25% | 
Cc1cc(CC(=O)O)c(C)n1-c1ccc(Cl)cc1 | -1.89% | 
